# Measured values: PubChem BioAssay (Tox21)
# Several values for one entry are separate records, joined by “and”; a condition that tells them apart may be missing. Identical values can stand only once. Records with an inconclusive call do not appear. Where a call stands in place of a potency, no number is given. The source holds several records for some structures; these can differ, active in one and inactive in another. Activity calls are given as the source filed them. Unless noted, calls follow the shape of the dose curve; as a rule, active = well fitted curve in the direction sought with a large enough effect in the repeat runs; inconclusive = weak or mixed curves; inactive = no such curve, though single readings can be large; an effect the other way counts as inactive or inconclusive.
# What was measured:
# [1] = qHTS assay for small molecule agonists of the p53 signaling pathway (AID 651631; calls by dose curve; also: nearly all actives have a fitted effect of over 15% in size; also: potency is read from the fitted curve at half-maximal effect)
# Outline: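 Agonist mode screen using a stably integrated beta-lactamase gene under p53 response elements in HCT-116 cells. Compound exposure lasts 16 h at 37 °C; fluorescence intensity is measured following 2 h FRET substrate loading.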
# [2] = qHTS assay for small molecules that induce genotoxicity in human embryonic kidney cells expressing luciferase-tagged ATAD5 (AID 651632); also: nearly all actives have a fitted effect of over 15% in size
# Outline: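 Test compounds were delivered by pin tool onto HEK293T reporter cells (2,000/well) expressing ATAD5 fused to luciferase. After 16 hr at 37C, 5% CO2, Amplite was added for 30 min at room temperature and luminescence was measured.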
# [3] = qHTS assay for small molecule agonists of the p53 signaling pathway - cell viability (AID 651633; calls by dose curve; also: nearly all actives have a fitted effect of over 30% in size; also: potency is read from the fitted curve at half-maximal effect)
# Outline: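 p53RE-bla cells, seeded at 4,000 per well and rested 5 h at 37 C/5% CO2, received compounds in DMSO for 16 h at 37 C. CellTiter-Glo was then added, and luminescence was read after 30 min at room temperature to gauge cytotoxicity.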
# [4] = qHTS assay for small molecule disruptors of the mitochondrial membrane potential (AID 720635); also: potency is read from the fitted curve at half-maximal effect
# Outline: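 HepG2 cells (2,000/well) attached overnight at 37C, then took compound for 1 hr at 37C, 5% CO2. Mito-MPS dye was added for 30 min; fluorescence was read at 490/535 nm (monomers) and 540/590 nm (aggregates).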
# [5] = qHTS assay to test for compound auto fluorescence at 590 nm (red) in HepG2 cells (AID 720674); also: potency is read from the fitted curve at half-maximal effect
# Outline: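 Intrinsic compound fluorescence in the red window (Ex/Em 540/590 nm) is measured in attached HepG2 cells exposed for 1 hr, DMSO vehicle as baseline, benchmarked to Rose Bengal sodium.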
# [6] = qHTS assay to test for compound auto fluorescence at 535 nm (green) in HepG2 cells (AID 720675); also: potency is read from the fitted curve at half-maximal effect
# [7] = qHTS assay to test for compound auto fluorescence at 460 nm (blue) in HEK293 cells (AID 720678)
# Outline: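 Cells were seeded and left to adhere for 4-5 hr at 37C. Compounds were then pin-transferred. After an overnight incubation at 37C under 5% CO2, intrinsic fluorescence at 405/460 nm was measured and referenced to triamterene.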
# [8] = qHTS assay to test for compound auto fluorescence at 590 nm (red) in HEK293 cells (AID 720679); also: potency is read from the fitted curve at half-maximal effect
# Outline: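 Each well held 2,000 HEK293 cells in medium containing 10% dialyzed FBS. Following 4-5 hr attachment at 37C, 23 nL test compound or DMSO was added; plates sat overnight, and red fluorescence (540/590nm) was recorded.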
# [9] = qHTS assay for small molecules that induce genotoxicity in human embryonic kidney cells expressing luciferase-tagged ATAD5 - cell viability (AID 651634; calls by dose curve; also: nearly all actives have a fitted effect of over 25% in size; also: potency is read from the fitted curve at half-maximal effect)
# Outline: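 Quantitative high-throughput format. HEK293T cells expressing ATAD5 fused to luciferase were plated at 2,000 cells/well and treated 15.5 hr with compound versus DMSO. Viability was determined by fluorescent live-cell protease substrate, 30 min at 37C.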
# [10] = qHTS assay for small molecule disruptors of the mitochondrial membrane potential - cell viability (AID 720634; calls by dose curve;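 also: human HepG2 liver cancer cells; series mostly up to about 83 µM; nearly all actives have a fitted effect of over 20% in size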)
# Outline: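 Same-well counter-screen: following the MMP dye addition, CellTiter-Glo was added to 1 hr compound-treated HepG2 cells and luminescence read after 30 min at room temperature.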
# Tags tell the direction and shape of the fitted curve or compound fluorescence and quenching.
Structure (SMILES),Potency [1],Potency [2],Potency [3],Potency [4],Potency [5],Potency [6],outcome [7],Potency [8],Potency [9],Potency [10]
Cn1cnc([N+](=O)[O-])c1Sc1ncnc2nc[nH]c12,24.2 µM (active),inactive,0.68 µM (active),23.7 µM (active),inactive,inactive,inactive,inactive,–,–
CCC(C)OC(=O)c1ccc(O)cc1 (stereo unspecified),inactive,inactive,inactive,24.5 µM (active) and 17.2 µM (active),inactive,–,inactive,inactive,inactive,–
CCC(C)(O)CCCC(C)C (stereo unspecified),inactive,inactive,inactive,inactive,inactive,inactive,inactive,–,inactive,–
C=CC(C)(CCC=C(C)C)OC(C)=O (stereo unspecified),inactive,inactive,inactive,inactive,–,inactive,inactive,–,–,inactive
O=C(c1ccccc1)c1ccc(O)cc1O,inactive,inactive,inactive,27.8 µM (active) and 61.1 µM (active),inactive,–,inactive,–,inactive,–
CCOC(=O)C(C#N)=C(c1ccccc1)c1ccccc1,inactive,inactive,inactive,–,–,inactive,inactive,inactive,inactive,–
CCCCCCCCCC(=O)OC,–,inactive,inactive,inactive,inactive,–,inactive,–,inactive,inactive
COc1c(Cl)c(Cl)c(Cl)c(Cl)c1Cl,–,inactive,inactive,–,inactive,inactive,inactive,inactive,inactive,–
COc1ccccc1/C=C/C=O,–,inactive,inactive,inactive,–,–,inactive,inactive,inactive,inactive
O=C(O)c1ccccc1Nc1cccc(C(F)(F)F)c1,–,inactive,–,26.6 µM (active) and 43.3 µM (active),inactive,inactive,inactive,inactive,inactive,inactive
O=P(O)(O)O,–,–,–,inactive,inactive,inactive,inactive,inactive,inactive,–
COc1cc([C@@H]2c3cc4c(cc3[C@H](O)[C@H]3COC(=O)[C@H]23)OCO4)cc(OC)c1OC,–,–,inactive,150 nM (active) and 76.9 nM (active),inactive,–,inactive,inactive,inactive,inactive
S=C(NC1CCCCC1)NC1CCCCC1,–,inactive,–,53.4 µM (active) and 54.5 µM (active),inactive,inactive,inactive,inactive,inactive,–
CC(C(=O)O)c1cccc(C(=O)c2ccccc2)c1 (stereo unspecified),inactive,–,–,inactive,inactive,inactive,inactive,inactive,–,inactive
Cc1cc2nc3c(=O)[nH]c(=O)nc-3n(C[C@H](O)[C@H](O)[C@H](O)CO)c2cc1C,–,inactive,inactive,–,inactive,–,inactive,inactive,inactive,inactive
CCC(C)c1ccccc1O (stereo unspecified),–,inactive,inactive,54.1 µM (active) and 30.6 µM (active),–,inactive,inactive,–,inactive,inactive
CN(C)C(=N)N=C(N)N,–,–,inactive,inactive,inactive,inactive,inactive,inactive,inactive,–
CCCCC/C=C/C=C/C=O,–,inactive,54 µM (active),60.6 µM (active) and 54.5 µM (active),inactive,–,inactive,inactive,–,–
NC=O,–,inactive,inactive,inactive,–,inactive,inactive,inactive,inactive,–
CC1=CC2C3CC(C=C3C)C2C1 (stereo unspecified),–,inactive,inactive,inactive,–,inactive,inactive,inactive,inactive,inactive
c1ccc2cc(Nc3ccc(Nc4ccc5ccccc5c4)cc3)ccc2c1,–,inactive,inactive,inactive,inactive,–,inactive,–,inactive,inactive
O=C1OC2(c3cc(Br)c(O)c(Br)c3Oc3c2cc(Br)c(O)c3Br)c2c(Cl)c(Cl)c(Cl)c(Cl)c21,–,inactive,54.5 µM (active),–,1.41 µM (active) and 7.94 µM (active),17.8 µM (active),inactive,2.51 µM [fluorescent] (active) and 14.1 µM [fluorescent] (active),9.7 µM (active) and 37.1 µM (active),inactive
O=[N+]([O-])c1ccc2c(c1)Cc1ccccc1-2,–,inactive,inactive,–,–,–,inactive,inactive,inactive,–
O=C(COc1ccc(Cl)cc1)N1CCN(Cc2ccc3c(c2)OCO3)CC1,–,inactive,inactive,inactive,–,inactive,inactive,inactive,inactive,inactive
CCCCc1oc2ccccc2c1C(=O)c1cc(I)c(OCCN(CC)CC)c(I)c1,–,inactive,26.6 µM (active) and 48.9 µM (active),–,inactive,inactive,inactive,inactive,inactive,inactive
Nc1ccc(Nc2ccccc2)cc1,–,inactive,inactive,1.35 µM (active) and inactive,inactive,inactive,inactive,–,inactive,–
CC(=O)O[C@]1(C(C)=O)CC[C@H]2[C@@H]3C=C(Cl)C4=CC(=O)[C@@H]5C[C@@H]5[C@]4(C)[C@H]3CC[C@@]21C,–,–,inactive,30.6 µM (active),–,–,inactive,inactive,inactive,–
